Assay results published in PubChem BioAssay (NCI).
This is part of a sample that, as a whole, favours compounds with a hit. Of some 83,000 tested, about 20% had one in any assay.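 48-hour exposure, single concentration, 96-well plates; percent growth endpoint where 0 means no net growth. Active: below 10.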 Unmarked numbers belong to inactive results. The source made the active and inactive calls.

Assays:
Experiment in all cases: NCI-60 one-dose screen, 48 h (100 = growth as untreated, 0 = no growth, -100 = all killed)
Conditions in all cases: 10 µM unless noted
[1] = test system: NCI-H23 lung
[2] = test system: NCI-H226 lung
[3] = test system: NCI-H322M lung
[4] = test system: HOP-62 NSCLC
[5] = test system: NCI-H460 lung
[6] = test system: HOP-92 NSCLC
[7] = test system: NCI-H522 lung
[8] = test system: A549/ATCC NSCLC
[9] = test system: 786-0 renal
[10] = test system: COLO 205 colon

| SMILES | growth [1] | growth [2] [%] | growth [3] [%] | growth [4] [%] | growth [5] | growth [6] | growth [7] | growth [8] [%] | growth [9] | growth [10] |
| --- | --- | --- | --- | --- | --- | --- | --- | --- | --- | --- |
| COc1cc2ncnc(Nc3ccc(F)c(Cl)c3)c2cc1OCC(=O)N1CCN(c2ccccc2)CC1 | 88% | 92.5 | 34 | 103 | 95.6% | 86.8% | 79.9% | 82.9 | 85.6% | 112% |
| O=c1c2cnn(-c3ccccc3)c2n2c(CN3CCOCC3)nnc2n1-c1ccccc1 | 108% | 104 | 108 | 78.1 | 102% | 81.3% | 41.2% | 76.9 | 92.6% | 96.5% |
| Nc1ncnc2c1c(-c1cccc(Cl)c1)nn2CC(=O)N1CCOCC1 | 97.5% | 93 | 102 | 109 | 107% | 105% | 102% | 99.9 | 94.8% | 116% |
| CN(/C(N)=N/N=C/c1c2ccccc2cc2ccccc12)C1CCCCC1 | 16.1% | 64.3 | 73.6 | 75.8 | 43.6% | -5.84% (active) | 40.9% | 43.4 | 49.5% | -55.5% (active) |
| COCCOc1cc2ncnc(N3CCN(c4cc(S(C)(=O)=O)c(C)cc4Cl)CC3)c2cc1OCCOC | 81.9% | 81.4 | 105 | 100 | 102% | 53.3% | 90.6% | 90.6 | 105% | 97.1% |
| O=C(O)CCN1C(=O)/C(=C/C(Cl)=C/c2ccccc2)SC1=S | 21.3% | 23.6 | 61 | 53.9 | 16.6% | 53.7% | 10.6% | 44.8 | 9.92% (active) | 13% |
| O=C(NCCCl)Nc1ncccc1OCc1ccccc1 | 99.6% | 104 | 92.4 | 100 | 101% | 103% | 85.3% | 103 | 100% | 106% |
| CCOC(=O)c1cc2c(n1C)-c1nc(NC(C)=O)sc1CCC2 | 76.1% | 69.1 | 76.2 | 74.6 | 95.5% | 48.4% | 60.9% | 64.8 | 84.6% | 96.4% |
| C=CCN=c1sc2c(n1NC(=O)c1cc3ccc1CCc1ccc(cc1)CC3)C(=O)c1ccccc1C2=O | -34.1% (active) | 48.5 | 67.8 | 19.5 | 12.7% | 21.5% | -20.2% (active) | 23.3 | -21.8% (active) | 19.2% |
| C/C(=N\O)c1ccc(Cl)cc1 | 110% | 106 | 123 | 95.7 | 112% | 65.3% | 105% | 97.9 | 107% | 108% |
| Nc1cnc(C(=O)NNc2nc3cc(F)ccc3n3cccc23)cn1 | 44% | 49.5 | 26.3 | 33 | 7.9% (active) | 64.2% | 16.7% | 38.8 | 37.7% | 9.48% (active) |
| CC(C)C1=NOC(=O)C1=Cc1cn(-c2ccccc2)nc1-c1ccc(F)cc1 | 95.6% | 93.7 | 94.9 | 90.1 | 76.8% | 89.8% | 66.5% | 81.4 | 77.4% | 94.4% |
| CN(C)CC1CCC(CN(C)C)C1=O (stereo not given) | 114% | 101 | 110 | 106 | 111% | 100% | 95.3% | 110 | 102% | 103% |
| CCCCNC(=O)Oc1ccc(/C(=C(/C)Cc2ccc(OC)cc2)c2ccc(OCCN(CC)CC)cc2)cc1 | 97% | 101 | 84.9 | 91.5 | 53.3% | 52.6% | 85.3% | 61.2 | 69% | 46.8% |
| NC(Cc1ccc(O)c([N+](=O)[O-])c1)C(=O)O (stereo not given) | 98.5% | 101 | 107 | 105 | 113% | 67.4% | 94.7% | 100 | 99.2% | 122% |
| CCN(CC)c1ccc(\C=N/N=C(N)/C(N)=N\N=C/c2ccc(N(CC)CC)cc2)cc1 | 94.9% | 103 | 105 | 93.1 | 109% | 116% | 92.2% | 104 | 113% | 106% |
| O=C(N/N=C/c1c(Cl)cccc1Cl)c1cccnc1Nc1cccc(C(F)(F)F)c1 | 44.3% | 18.4 | 35 | 40.2 | 15% | 14.7% | 1.47% (active) | 51 | 42.6% | 15.1% |
| COc1ccc(C2=C(Br)C(=O)c3nc(C)ccc3C2=O)cc1 | 88.1% | 83 | 88.4 | 86.8 | 95.7% | 78% | 24% | 98 | 103% | 0.376% (active) |
| COC(=O)[C@]1(C)CCC[C@]2(C)[C@H]3C[C@H]4C(C(C)C)=C[C@]3(CC[C@H]21)[C@@H]1C(=O)CC[C@H](OCCC#N)[C@@H]14 | 84.7% | 74.3 | 106 | 95 | 94.7% | 76.6% | 89.9% | 92.2 | 81% | 85.2% |
| COc1cc(OCc2cccc(Br)c2C)cc(OC)c1C=O | 75.7% | 29.3 | 92.6 | 93.5 | 75.8% | 90.6% | 62% | 76.5 | 79.4% | 93.4% |
| CCc1ncnc2c1ccn2C(C)c1ccc(OC)c(F)c1 (stereo not given) | 38.9% | 77.2 | 79.7 | 41.3 | 30.8% | 43.2% | 43.3% | 41.1 | 74.9% | 26.3% |
| CCCCCCCC[C@@H]1N[C@@H](C(=O)OC)Cc2c1[nH]c1ccccc21 | 92.1% | 92.5 | 99.7 | 103 | 102% | 89.5% | 86.6% | 104 | 96.2% | 113% |
| COc1ccc(-c2nc3c(ncc4ccc(=O)[nH]c43)s2)cc1 | 78.8% | 76.1 | 77.7 | 90.2 | 40.8% | 87.7% | 85.3% | 56.1 | 88.3% | 83.6% |
| CCCCCCCCCCC(CN(CC)CC)C(O)c1ccccc1 (stereo not given) | 38% | 15.4 | 80.3 | 53.4 | 21.7% | -1.6% (active) | -14.4% (active) | 54.7 | 49.1% | -42.6% (active) |
| CCc1ccccc1-n1c(-c2ccc(OC)cc2)cc(-c2ccc(OC)cc2)c(C#N)c1=O | 73.8% | 95.9 | 82.2 | 67.5 | 85.5% | 5.54% (active) | 73.8% | 100 | 33.7% | 132% |
| Clc1cc(Cl)c(Cl)c(-c2nnc(SCc3ccncc3Br)o2)c1 | 87.7% | 98 | 102 | 82.5 | 95.9% | 84.4% | 83.8% | 153 | 93.7% | 110% |
| CCN(CC)CC(O)COc1c(Br)c(Br)c(Br)c2c1OC(C)(C)C2 (stereo not given) | 96.1% | 46.4 | 60.7 | 96.8 | 27.7% | 28.1% | 145% | 132 | 51.3% | 67.7% |
